Bioassay records deposited in PubChem BioAssay by National Center for Advancing Translational Sciences (NCATS).
In the library only some 11% were active in any assay of this set; here they are far more common.
HP1b binding inh: inhibitors of HP1-beta chromodomain binding to methylated histone tails; P83916; AlphaScreen HP1-beta / biotin-H3K9me3 peptide binding; Potency, µM (doses to about 114 µM), hits mostly inhibitors; actives 0.56% (n = 390,000); also: nearly all actives have a fitted effect of over 70% in size
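Compound inhibition of the preformed complex between 50 nM HP1-beta and 50 nM biotinylated H3K9me3 peptide was read by AlphaScreen. Buffer was PBS pH 7.4 with 0.01% Tween-20. Incubations ran 30 min at room temperature, with 10 ug/mL donor/acceptor beads.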
BAZ2B block: BAZ2B (human) inhibition; Potency, µM (highest dose often 114 µM), most hits filed as inhibitors; actives 4.4% (n = 360,000); AID 504333; AlphaScreen BAZ2B-H3K14Ac peptide displacement; Q9UIF8; also: nearly all actives have a fitted effect of over 60% in size
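In this displacement format the biotinylated H3(5-23) peptide acetylated at Lys14 serves as ligand at 50 nM, with BAZ2B at 50 nM in PBS pH 7.4 containing 0.01% Tween-20. Donor and acceptor beads are 10 ug/mL final.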
PI5P4Ka inh: inhibitors of human PI5P4K alpha; AID 652105; max response, %; PI5P4Kalpha enzyme, ADP-Glo luminescence, 60 min; hits give low values; P48426; actives 1.2% (n = 330,000); active = max response of -50% or lower; inconclusive = between -30% and -50%; inactive = -30% or higher; also: value at the top dose of about 77 µM
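PI5P4Kalpha ADP-Glo assay; 5 microM ATP final; 60 min RT reaction; HEPES pH 7.4/EGTA/CHAPS, 5% DMSO; controls lacking substrate or enzyme; luminescent end-point.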
JMJD2A Tudor inh: JMJD2A Tudor domain (human) inhibition. O75164. Potency, µM (top dose mostly 114 µM), actives largely listed as inhibitors. actives 4.4% (n = 390,000). AlphaScreen JMJD2A-Tudor / H3K4me3 peptide binding; also: nearly all actives have a fitted effect of over 50% in size
G9a inh: G9a (human) methyltransferase inhibition; actives 8.8% (n = 350,000); AID 504332; Q96KQ7; Potency, µM (series often up to 102 µM), most hits filed as inhibitors; G9a H3K9 monomethylation, AlphaScreen, 2 h; also: nearly all actives have a fitted effect of over 75% in size
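G9a (20 nM) preincubated 15 min RT with compounds, then 500 nM biotinylated H3K9 peptide and 20 uM SAM added; 2 h RT reaction. Monomethyl-H3K9 product detected by AlphaScreen with anti-H3K9me1 antibody, streptavidin donor and anti-rabbit IgG acceptor beads.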
L3MBTL1 block: inhibitors of human L3MBTL1; Q9Y468; AlphaScreen L3MBTL1–H3K9me1 peptide binding; Potency, µM (top dose mostly 57.1 µM), most hits filed as inhibitors; actives 0.66% (n = 230,000); AID 485360; also: nearly all actives have a fitted effect of over 60% in size
Target sequence (Q9Y468 whole entry, looked up): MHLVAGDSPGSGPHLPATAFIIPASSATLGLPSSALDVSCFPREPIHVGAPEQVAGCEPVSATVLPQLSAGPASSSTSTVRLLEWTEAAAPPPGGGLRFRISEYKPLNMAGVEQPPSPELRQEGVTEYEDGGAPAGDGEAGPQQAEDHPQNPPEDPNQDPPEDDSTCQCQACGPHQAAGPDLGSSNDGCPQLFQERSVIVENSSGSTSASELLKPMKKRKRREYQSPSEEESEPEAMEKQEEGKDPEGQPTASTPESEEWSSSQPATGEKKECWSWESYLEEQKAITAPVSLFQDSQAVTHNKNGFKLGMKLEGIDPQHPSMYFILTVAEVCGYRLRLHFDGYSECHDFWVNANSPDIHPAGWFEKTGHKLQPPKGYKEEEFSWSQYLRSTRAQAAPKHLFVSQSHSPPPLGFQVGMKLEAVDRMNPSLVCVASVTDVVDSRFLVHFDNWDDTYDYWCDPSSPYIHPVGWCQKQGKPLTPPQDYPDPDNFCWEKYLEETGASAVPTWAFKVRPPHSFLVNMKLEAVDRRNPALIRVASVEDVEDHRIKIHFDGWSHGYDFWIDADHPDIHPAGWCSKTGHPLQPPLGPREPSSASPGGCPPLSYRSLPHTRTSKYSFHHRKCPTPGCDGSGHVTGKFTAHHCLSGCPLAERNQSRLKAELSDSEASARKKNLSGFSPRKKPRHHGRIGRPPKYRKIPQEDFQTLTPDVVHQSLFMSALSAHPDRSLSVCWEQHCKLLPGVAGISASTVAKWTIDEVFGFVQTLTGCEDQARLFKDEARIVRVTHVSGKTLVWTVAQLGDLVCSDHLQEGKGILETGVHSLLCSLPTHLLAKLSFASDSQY
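Read-out is AlphaScreen signal from streptavidin donor and nickel chelate acceptor beads (10 ug/mL final each) bridging L3MBTL1 (50 nM) and biotinylated K9-monomethylated H3(1-15) peptide (75 nM), after 30 min compound exposure at room temperature.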
Hits are given with their value; n = inactive; u = inconclusive; x = no result shown; ! = a repeat was not active; [ ] = another dose, or the depositor's remark. Unless noted, calls follow the shape of the dose curve; as a rule, active = well fitted inhibition curve with a large enough effect; inconclusive = small, poorly fitted or top-dose-only effect; inactive = no such curve, though single readings can be large or run the other way.

SMILES	HP1b binding inh	BAZ2B block	PI5P4Ka inh	JMJD2A Tudor inh	G9a inh	L3MBTL1 block
Cc1ccc(N2C(=O)c3ccccc3C2C(=O)c2ccc(O)cc2O)cc1 (stereo unspecified)	n	28µM	-66	79µM	u	4.5µM
CC(C)Cn1c(N)c(C(=O)CSc2nc3ncc(Cl)cc3[nH]2)c(=O)n(C)c1=O	n	n	n	u	28µM	n
COc1ccc(N2CCN(c3nc4c(C)cccn4c(=O)c3/C=C(\C#N)C(N)=O)CC2)cc1	n	35.5µM	n	u	31.6µM	x
CC(=O)Nc1ccc2nc(-c3ccncc3)[nH]c2c1	n	u	n	n	n	x
COc1ccc(CNC(=O)c2cc(-c3ccc(OC)c(OC)c3)nc3n[nH]c(-c4ccc(C)cc4)c23)cc1	n	n	x	n	n	x
CN(C)S(=O)(=O)c1cccc(NC(=O)COC(=O)c2cc3ccccc3oc2=O)c1	n	n	n	n	79µM	n
COCCCNC(=O)C1=CCN(S(=O)(=O)c2ccc(C)cc2)CC1	n	n	n	n	35µM	x
COC(=O)c1ccc(C2NC(=O)c3c(sc(C)c3C)N2)cc1 (stereo unspecified)	n	n	n	n	5.6µM	n
CC(C)c1cc2c(s1)c1cnn(Cc3ccccc3F)c(=O)c1n2C	x	x	x	n	x	x
C=CCN1C(c2ccc(Br)cc2)=CS/C1=C(\C#N)c1nnc(N2CCOCC2)n1-c1ccccc1	n	x	n	u	x	x
COCCn1c(-c2ccc(OC)cc2)cnc1SCC(=O)Nc1cc(C)on1	n	n	n	n	79.4µM	x
CCOc1ccc2cc(S(=O)(=O)N3CCOCC3)ccc2c1	n	n	n	n	4.47µM	n
C=CCn1c(SCC(=O)Nc2ccc3c(c2)OCO3)nnc1-c1ccccc1OC	n	n	n	n	n	n
Cc1ccc(-n2ncc(C(=O)Nc3ccc4c(c3)OCO4)c2C2CCN(C(=O)OC(C)(C)C)CC2)c(C)c1	n	u	x	32µM	u	x
Cc1cccc(C(=O)Nc2ccc(S(=O)(=O)N3CCC(c4nc5ccccc5s4)CC3)cc2)c1	n	n	x	n	n	x
NC(=O)C1CN(S(=O)(=O)c2ccc(Cl)cc2F)c2ccccc2O1 (stereo unspecified)	n	n	n	n	79.4µM	x
C=C(C)Cn1c(-c2ccncc2)n[nH]c1=S	n	u	n	50µM	14µM	n
CCn1c(SCC(=O)NNC(=S)Nc2ccc(C)cc2)nnc1-c1ccc(Cl)cc1	n	n	n	n	10µM	n
O=C1CCC[C@@H]2[C@H](Cc3ccccc3)[C@@H](O)C[C@@H]3CCN1[C@@H]32	n	x	n	n	x	x
CC1CN(CCOCCSc2ccc(Cl)cc2)CC(C)O1 (stereo unspecified)	u	50µM	n	8.9µM	u	n
COc1ccc(Cl)cc1-c1n[nH]c(=S)n1C	n	n	n	6.3µM	7.9µM	x
O=C(CCS(=O)(=O)c1ccc(Br)cc1)Nc1ccc(Cl)c(C(F)(F)F)c1	n	n	x	n	n	x
COc1ccc(C(=O)/C=C/c2cn(CC(O)CN(CC(C)C)CC(C)C)c3ccccc23)cc1OC (stereo unspecified)	n	n	x	n	n	x
O=c1c2cc(Cl)ccc2nc(-c2ccc(Cl)c(Cl)c2)n1O	n	u	n	n	n[12.7 µM]	x
O=C(N/N=C\c1ccc(Br)o1)C1COc2ccccc2O1 (stereo unspecified)	u	50µM	u	40µM	u	n
SMILES	HP1b binding inh	BAZ2B block	PI5P4Ka inh	JMJD2A Tudor inh	G9a inh	L3MBTL1 block
O=c1c(/C=N/OCc2ccc(Cl)cc2Cl)c[nH]n1-c1cccc(Cl)n1	n	n	n	n	n	n
Cc1ccc(CSCCNC(=O)C2CCN(S(=O)(=O)Cc3ccccc3)CC2)cc1	n	n	x	n	n	x
O=C(O)c1ccc(N=NN2CCCCC2)cc1	n	u	n	n	35µM	n
O=C(C1=NN[C@@H]2C(=O)N(c3ccccc3C(F)(F)F)C(=O)[C@H]12)c1cnccn1	n	n	n	n	u	x
COc1ccc(-c2nc(SCC(=O)NCc3nc4ccccc4n3C)n3[nH]c(=O)cc3n2)cc1	n	n	x	n	n	x
Clc1ccc2nc(CN3CCCc4ccccc43)cn2c1	n	50.1µM	x	50.1µM	u	u
Cc1ccc(S(=O)(=O)N2CCc3cc(C(=O)N(C)Cc4ccccc4)ccc32)cc1	n	n	x	n	n	x
COc1ccccc1N1CCN(/N=C/c2cc(Br)ccc2F)CC1	n	u	n	u	u	n
COc1ccc(-n2cc(-c3ccc4c(c3)OCO4)n(CC(=O)Nc3cc(Cl)ccc3C)c2=O)cc1	n	89.1µM	x	n	u	x
CCOc1cc(C(=S)N2CCC(O)CC2)ccc1OS(=O)(=O)c1ccc(Br)cc1	u	u	x	u	8.91µM	x
O=C(OCC#CCSc1nnc(-c2ccc([N+](=O)[O-])cc2)o1)c1cccs1	n	u	n	u	32µM	x
COc1ccc(O)c(-c2cc(-c3ccccc3Cl)[nH]n2)c1	n	u	n	u	x	n
CN(C(=O)CC1C(=O)NCCN1Cc1c(F)cccc1Cl)C1CCOCC1 (stereo unspecified)	n	n	n	n	45µM	x
Cc1cc(C)nc(-n2nc(C)c3c2N(Cc2ccccc2)C(=O)CC3c2ccc(Cl)cc2)n1 (stereo unspecified)	n	n	x	n	n	x
CC(C)Cn1c(-c2ccncc2)n[nH]c1=S	n	u	n	20µM	7.1µM	n[11.4 µM]
Cc1ccc(CNC(=O)CS(=O)(=O)c2cn(CC(=O)N3CCOCC3)c3ccccc23)cc1	n	n	n	n	25µM	x
C[C@@H]1CC[C@]2(C(=O)O)CC[C@]3(C)C(=CCC4[C@@]5(C)C[C@@H](O)[C@H](O)[C@@](C)(CO)C5[C@H](O)C[C@]43C)C2[C@H]1C (stereo partly specified)	x	x	x	x	n	x
CCOC(=O)Cc1csc(NC(=O)Cc2ccc(Br)cc2)n1	n	n	n	n	56.2µM	n
COc1cc(Cl)c(C)cc1NC(=O)c1cc2ccc3cccnc3c2[nH]1	n	n	x	u	n	x
OC[C@@H]1[C@@H](c2ccc(F)cc2)C(c2ccc(F)cc2)=NN1c1ccccc1	x	x	x	x	n	x
COc1ccc(C(=O)C[N+]2(C)CCOCC2)cc1	n	u	x	22µM	13µM	x
COc1ccccc1NC(=O)CSc1nc(-c2ccc(C(C)(C)C)cc2)c(C#N)c(=O)[nH]1	n	79µM	x	n	n	x
Nc1nnc(SCC(=O)Nc2ccc(S(=O)(=O)N3CCOCC3)cc2)s1	n	n	x	n	u	x
CC(=O)OCC(NC(=O)C(C)NC(=O)OC(C)(C)C)C1OC(n2cc(F)c(=O)[nH]c2=O)C(OC(C)=O)C1OC(C)=O (stereo unspecified)	n	x	x	n	x	x
COc1ccc(-n2c(C)cc(-c3cn4cccc(C)c4n3)c2C)cc1	n	40µM	n	u	u	n
SMILES	HP1b binding inh	BAZ2B block	PI5P4Ka inh	JMJD2A Tudor inh	G9a inh	L3MBTL1 block
COc1cc(N=c2ssnc2Cl)cc(OC)c1	n	45µM	-79	28µM	u	n[11.4 µM]
Clc1ccc2c(c1)-c1c(cnc3cc(-c4ccccc4)nn13)CO2	n	n	x	n	n	x
Cc1cccc(NC(=O)c2cn(-c3ccccc3)nc2-c2ccccc2)c1C	n	n	x	n	n	x
COc1cccc(N2CCN(C(=O)c3cc4cc(Cl)ccc4[nH]3)CC2)c1	n	n	n	u	71µM	x
CCOC(=O)c1nn(-c2ccccc2)c(=O)c2c(NC(C)=O)scc12	n	x	n	n	n	x
O=C(CSc1nc2ccccc2c(=O)n1Cc1ccccc1)Nc1ccc(Br)cc1C(=O)O	n	50.1µM	-74.7	n	u	x
c1ccc(SCCc2ccncc2)cc1	n	n	n	n	n[12.7 µM]	n
Cc1[nH]n(-c2ncc(-c3ccc(Cl)cc3)s2)c(=O)c1C(c1ccc(Cl)cc1)C(C#N)C#N (stereo unspecified)	u	u	-70	56µM	u	n
